Results taken from PubChem BioAssay AID1159580 (chemical genetic matrix, 2015).
Values joined by “and” are separate entries in the source; they are usually repeats but may differ in a detail not shown here. Equal entries are not always repeated. In all, about 5,500 compounds went through this assay and about 2,000 (36%) were called active. Not shown: some 18% with an inconclusive outcome. The list shows a part of the results. Unmarked numbers belong to inactive results. No stated cut-off is given here; in the data, active means normalized growth mostly below about 0.91 (no sharp cut-off); inconclusive means no clear call, values can overlap the other calls; inactive means mostly above about 0.92.

Assay: chemical genetic growth profiling, strain panel (AID 1159580);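 further: tested at 20 µM; growth read once vehicle control cultures reached saturation at 30 °C; 1 = growth at the plate median or of vehicle wells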
Settings: S. cerevisiae deletion strains, growth OD

**Q.** Which normalized growth (locus YAL013W, strain DEP1, stronger effect = lower value) does the source give for `CCOC(=O)c1c(C)cc(OC)cc1O` here?
**A.** Its normalized growth is 1.

**Q.** And the normalized growth (locus YAL021C, strain ccr4, stronger effect = lower value)?
**A.** The normalized growth was 1.02.

**Q.** And the normalized growth (locus YAL026C, strain drs2, stronger effect = lower value)?
**A.** Its normalized growth is 0.977.

**Q.** And the normalized growth (locus YAL030W, strain snc1, stronger effect = lower value)?
**A.** The normalized growth was 0.962.

**Q.** And the normalized growth (locus YBL061C, strain skt5, stronger effect = lower value)?
**A.** Its normalized growth is 0.981.

**Q.** What about the normalized growth (locus YBR009C, strain hhf1, stronger effect = lower value) of the same compound?
**A.** Its normalized growth is 0.962.

**Q.** What about the normalized growth (locus YBR021W, strain FUR4, stronger effect = lower value) of the same compound?
**A.** Its normalized growth is 0.971.

**Q.** And the normalized growth (locus YBR023C, strain chs3, stronger effect = lower value)?
**A.** The normalized growth was 0.97.

**Q.** What about the normalized growth (locus YBR171W, strain sec66, stronger effect = lower value) of the same compound?
**A.** Its normalized growth is 0.934.

**Q.** And the normalized growth (locus YBR229C, strain ROT2, stronger effect = lower value)?
**A.** The normalized growth was 1.

**Q.** What about the normalized growth (locus YBR231C, strain swc5, stronger effect = lower value) of the same compound?
**A.** Its normalized growth is 0.987.

**Q.** And the normalized growth (locus YBR279W, strain paf1, stronger effect = lower value)?
**A.** The normalized growth was 0.993.

**Q.** And the normalized growth (locus YCL011C, strain gbp2, stronger effect = lower value)?
**A.** Its normalized growth is 0.975.

**Q.** What about the normalized growth (locus YCL016C, strain dcc1, stronger effect = lower value) of the same compound?
**A.** The normalized growth was 0.971.

**Q.** And the normalized growth (locus YCL029C, strain bik1, stronger effect = lower value)?
**A.** The normalized growth was 0.949.

**Q.** What about the normalized growth (locus YCL061C, strain MRC1, stronger effect = lower value) of the same compound?
**A.** Its normalized growth is 0.972.

**Q.** What about the normalized growth (locus YCL069W, strain vba3, stronger effect = lower value) of the same compound?
**A.** Its normalized growth is 0.969.

**Q.** What about the normalized growth (locus YCR088W, strain abp1, stronger effect = lower value) of the same compound?
**A.** Its normalized growth is 0.953.

**Q.** And the normalized growth (locus YDL005C, strain med2, stronger effect = lower value)?
**A.** Its normalized growth is 1.01.

**Q.** What about the normalized growth (locus YDL035C, strain GPR1, stronger effect = lower value) of the same compound?
**A.** The normalized growth was 0.983.

**Q.** What about the normalized growth (locus YDL040C, strain nat1, stronger effect = lower value) of the same compound?
**A.** The normalized growth was 0.959.

**Q.** What about the normalized growth (locus YDL074C, strain BRE1, stronger effect = lower value) of the same compound?
**A.** The normalized growth was 0.955.

**Q.** And the normalized growth (locus YDL101C, strain DUN1, stronger effect = lower value)?
**A.** Its normalized growth is 1.01.

**Q.** What about the normalized growth (locus YDL134C, strain PPH21, stronger effect = lower value) of the same compound?
**A.** Its normalized growth is 0.996.

**Q.** What about the normalized growth (locus YDL185W, strain tfp1, stronger effect = lower value) of the same compound?
**A.** Its normalized growth is 0.984.

**Q.** And the normalized growth (locus YDL192W, strain arf1, stronger effect = lower value)?
**A.** Its normalized growth is 0.942.

**Q.** What about the normalized growth (locus YDR001C, strain nth1, stronger effect = lower value) of the same compound?
**A.** Its normalized growth is 0.96.

**Q.** What about the normalized growth (locus YDR069C, strain doa4, stronger effect = lower value) of the same compound?
**A.** Its normalized growth is 0.999.

**Q.** And the normalized growth (locus YDR101C, strain arx1, stronger effect = lower value)?
**A.** The normalized growth was 0.917 (active).

**Q.** And the normalized growth (locus YDR137W, strain rgp1, stronger effect = lower value)?
**A.** Its normalized growth is 0.784 (active).

**Q.** What about the normalized growth (locus YDR150W, strain NUM1, stronger effect = lower value) of the same compound?
**A.** Its normalized growth is 1.01.

**Q.** What about the normalized growth (locus YDR159W, strain sac3, stronger effect = lower value) of the same compound?
**A.** The normalized growth was 0.926.

**Q.** What about the normalized growth (locus YDR162C, strain NBP2, stronger effect = lower value) of the same compound?
**A.** Its normalized growth is 1.01.

**Q.** And the normalized growth (locus YDR195W, strain ref2)?
**A.** Its normalized growth is 1.1.

**Q.** And the normalized growth (locus YDR297W, strain sur2, stronger effect = lower value)?
**A.** Its normalized growth is 0.975.

**Q.** What about the normalized growth (locus YDR318W, strain mcm21, stronger effect = lower value) of the same compound?
**A.** Its normalized growth is 0.902 (active).

**Q.** And the normalized growth (locus YDR334W, strain swr1, stronger effect = lower value)?
**A.** Its normalized growth is 0.979.

**Q.** What about the normalized growth (locus YDR335W, strain msn5, stronger effect = lower value) of the same compound?
**A.** Its normalized growth is 0.991.

**Q.** And the normalized growth (locus YDR388W, stronger effect = lower value)?
**A.** Its normalized growth is 0.958.

**Q.** What about the normalized growth (locus YDR392W, strain spt3, stronger effect = lower value) of the same compound?
**A.** The normalized growth was 0.724 (active).

**Q.** What about the normalized growth (locus YDR502C, strain sam2, stronger effect = lower value) of the same compound?
**A.** Its normalized growth is 0.921 (active).

**Q.** What about the normalized growth (locus YEL003W, strain gim4, stronger effect = lower value) of the same compound?
**A.** The normalized growth was 0.964.

**Q.** What about the normalized growth (locus YEL037C, strain rad23, stronger effect = lower value) of the same compound?
**A.** Its normalized growth is 0.978.

**Q.** What about the normalized growth (locus YEL061C, strain CIN8 (second series), stronger effect = lower value) of the same compound?
**A.** The normalized growth was 0.962.

**Q.** And the normalized growth (locus YEL061C, strain CIN8, stronger effect = lower value)?
**A.** Its normalized growth is 0.989.

**Q.** What about the normalized growth (locus YER015W, strain faa2, stronger effect = lower value) of the same compound?
**A.** The normalized growth was 0.991.

**Q.** What about the normalized growth (locus YER016W, strain bim1, stronger effect = lower value) of the same compound?
**A.** The normalized growth was 0.975.

**Q.** What about the normalized growth (locus YER110C, stronger effect = lower value) of the same compound?
**A.** Its normalized growth is 0.899 (active).

**Q.** And the normalized growth (locus YER111C, strain swi4, stronger effect = lower value)?
**A.** The normalized growth was 0.985.

**Q.** And the normalized growth (locus YER155C, strain BEM2 (second series), stronger effect = lower value)?
**A.** Its normalized growth is 0.609 (active).

**Q.** And the normalized growth (locus YER155C, strain BEM2, stronger effect = lower value)?
**A.** Its normalized growth is 0.985.

**Q.** And the normalized growth (locus YER167W, strain BCK2, stronger effect = lower value)?
**A.** Its normalized growth is 0.935.

**Q.** And the normalized growth (locus YFR010W, strain ubp6, stronger effect = lower value)?
**A.** The normalized growth was 0.99.

**Q.** And the normalized growth (locus YGL078C, strain dbp3, stronger effect = lower value)?
**A.** The normalized growth was 0.963.

**Q.** And the normalized growth (locus YGL086W, strain mad1, stronger effect = lower value)?
**A.** Its normalized growth is 0.943.

**Q.** And the normalized growth (locus YGL167C, strain pmr1, stronger effect = lower value)?
**A.** Its normalized growth is 0.973.

**Q.** And the normalized growth (locus YGL173C, strain kem1, stronger effect = lower value)?
**A.** The normalized growth was 0.985.

**Q.** What about the normalized growth (locus YGL227W, strain vid30, stronger effect = lower value) of the same compound?
**A.** Its normalized growth is 0.963.

**Q.** What about the normalized growth (locus YGL240W, strain doc1, stronger effect = lower value) of the same compound?
**A.** The normalized growth was 0.903.

**Q.** What about the normalized growth (locus YGL248W, strain PDE1, stronger effect = lower value) of the same compound?
**A.** Its normalized growth is 1.

**Q.** And the normalized growth (locus YGL253W, strain hxk2, stronger effect = lower value)?
**A.** Its normalized growth is 0.994.

**Q.** What about the normalized growth (locus YGR078C, strain PAC10, stronger effect = lower value) of the same compound?
**A.** The normalized growth was 0.965.

**Q.** And the normalized growth (locus YGR135W, strain pre9, stronger effect = lower value)?
**A.** Its normalized growth is 0.912.

**Q.** And the normalized growth (locus YGR229C, strain SMI1, stronger effect = lower value)?
**A.** Its normalized growth is 0.972.

**Q.** And the normalized growth (locus YGR252W, strain gcn5, stronger effect = lower value)?
**A.** Its normalized growth is 0.918.

**Q.** What about the normalized growth (locus YHR013C, strain ard1, stronger effect = lower value) of the same compound?
**A.** The normalized growth was 0.969.

**Q.** What about the normalized growth (locus YHR027C, strain rpn1, stronger effect = lower value) of the same compound?
**A.** The normalized growth was 0.988.

**Q.** What about the normalized growth (locus YHR030C, strain SLT2, stronger effect = lower value) of the same compound?
**A.** Its normalized growth is 0.983 and 0.948.

**Q.** What about the normalized growth (locus YHR079C, strain IRE1 (second series), stronger effect = lower value) of the same compound?
**A.** The normalized growth was 0.912 (active).

**Q.** What about the normalized growth (locus YHR079C, strain IRE1, stronger effect = lower value) of the same compound?
**A.** The normalized growth was 0.956.

**Q.** And the normalized growth (locus YHR094C, strain hxt1, stronger effect = lower value)?
**A.** The normalized growth was 0.946.

**Q.** What about the normalized growth (locus YHR129C, strain ARP1, stronger effect = lower value) of the same compound?
**A.** The normalized growth was 0.983.

**Q.** What about the normalized growth (locus YHR142W, strain chs7, stronger effect = lower value) of the same compound?
**A.** The normalized growth was 0.918.

**Q.** And the normalized growth (locus YHR200W, strain rpn10, stronger effect = lower value)?
**A.** Its normalized growth is 0.926.

**Q.** And the normalized growth (locus YIL066C, strain RNR3, stronger effect = lower value)?
**A.** Its normalized growth is 1.

**Q.** And the normalized growth (locus YIL073C, strain SPO22, stronger effect = lower value)?
**A.** Its normalized growth is 0.891.

**Q.** And the normalized growth (locus YIL125W, strain kgd1, stronger effect = lower value)?
**A.** The normalized growth was 0.929 (active).

**Q.** What about the normalized growth (locus YIR030C, strain dcg1, stronger effect = lower value) of the same compound?
**A.** Its normalized growth is 0.94.

**Q.** And the normalized growth (locus YJL092W, strain hpr5, stronger effect = lower value)?
**A.** The normalized growth was 0.96.

**Q.** What about the normalized growth (locus YJL095W, strain BCK1 (second series), stronger effect = lower value) of the same compound?
**A.** The normalized growth was 0.976.

**Q.** What about the normalized growth (locus YJL095W, strain BCK1, stronger effect = lower value) of the same compound?
**A.** The normalized growth was 0.951 and 0.943.

**Q.** What about the normalized growth (locus YJL115W, strain asf1, stronger effect = lower value) of the same compound?
**A.** Its normalized growth is 0.981.

**Q.** And the normalized growth (locus YJL129C, strain trk1, stronger effect = lower value)?
**A.** Its normalized growth is 0.933.

**Q.** And the normalized growth (locus YJL134W, strain LCB3, stronger effect = lower value)?
**A.** Its normalized growth is 0.988.

**Q.** And the normalized growth (locus YJL154C, strain vps35, stronger effect = lower value)?
**A.** The normalized growth was 0.97.

**Q.** What about the normalized growth (locus YJL164C, strain tpk1, stronger effect = lower value) of the same compound?
**A.** The normalized growth was 0.911 (active).

**Q.** What about the normalized growth (locus YJL166W, strain qcr8, stronger effect = lower value) of the same compound?
**A.** The normalized growth was 0.97.

**Q.** And the normalized growth (locus YJL168C, strain set2, stronger effect = lower value)?
**A.** Its normalized growth is 0.959.

**Q.** And the normalized growth (locus YJL187C, strain SWE1 (second series), stronger effect = lower value)?
**A.** The normalized growth was 1.

**Q.** What about the normalized growth (locus YJL187C, strain SWE1, stronger effect = lower value) of the same compound?
**A.** Its normalized growth is 0.979.

**Q.** What about the normalized growth (locus YJR043C, strain POL32, stronger effect = lower value) of the same compound?
**A.** Its normalized growth is 0.921.

**Q.** What about the normalized growth (locus YJR066W, strain TOR1, stronger effect = lower value) of the same compound?
**A.** The normalized growth was 0.9.
